# Measurements as given in PubChem BioAssay (Tox21).
# Values without a mark were called inactive. Results filed as inconclusive are left out. A call without a number means that no potency is given here. Calls of active or inactive are those of the source. Unless noted, calls come from the whole dose curve; as a rule, active = well fitted curve in the direction sought with a large enough effect in the repeat runs; inconclusive = weak or mixed curves; inactive = no such curve, though single readings can be large; an effect the other way counts as inactive or inconclusive.
# What was measured:
# [1] = biological target: Luciferin 4-monooxygenase (Photinus pyralis) (UniProt P08659); experiment: qHTS assay to identify small molecule inhibitors of firefly luciferase (AID 1224835); note: nearly all actives have a fitted effect of over 25% in size; note: potency is the fitted concentration of half-maximal effect
# Summary of the method: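 Biochemical qHTS: compounds run as interplate titrations against purified firefly enzyme, with D-luciferin and ATP each at its KM concentration. Light output recorded by CCD imaging.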
# [2] = qHTS assay to identify small molecule agonists of the constitutive androstane receptor (CAR) signaling pathway - cell viability counter screen (AID 1224836); note: nearly all actives have a fitted effect of over 45% in size
# Summary of the method: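 Counter screen multiplexed with the CAR reporter readout: HepG2 cells co-transfected with hCAR and the CYP2B6-2.2kb construct receive a 15-concentration compound series and 0.75 uM PK11195 (final), then CellTiter-Fluor fluorescence is read after 23 h.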
# [3] = biological target: Nuclear receptor subfamily 1 group I member 3 (Homo sapiens) (UniProt Q14994); experiment: qHTS assay to identify small molecule agonists of the constitutive androstane receptor (CAR) signaling pathway (AID 1224839); note: nearly all actives have a fitted effect of over 15% in size; note: potency is the fitted concentration of half-maximal effect
# Summary of the method: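 A 15-concentration quantitative screen uses HepG2 cells co-transfected stably with human CAR and CYP2B6-2.2kb reporter. Treatment lasts 24 h with 0.75 uM PK11195 final present; ONE-Glo luminescence is the signal.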
# [4] = qHTS assay to identify small molecule antagonists of the estrogen related receptor signaling pathway with the pleiotropic PPARgamma coactivator (PGC) from Tox21 10K library - cell viability counter screen (AID 1224840; active = well fitted cell-killing curve with a large enough effect in the repeat runs, not every such curve was filed as active; note: nearly all actives have a fitted effect of over 40% in size; note: potency is the fitted concentration of half-maximal effect)
# Summary of the method: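 Readout: fluorescence intensity from CellTiter-Fluor after 30 min at 37 C/5% CO2. Preceded by 17.5 h treatment of PGC/ERR cells with DMSO-dissolved compounds, added 6 h post-seeding.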
# [5] = qHTS assay to identify small molecule agonists of the estrogen related receptor signaling pathway with the pleiotropic PPARgamma coactivator (PGC) from Tox21 10K library (AID 1224842); note: nearly all actives have a fitted effect of over 15% in size
# Summary of the method: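 PGC/ERR reporter cell line, 2,000 cells per well, incubated 6 h at 37 C before 23 nL compound in DMSO was added. After 18 h at 37 C, One-Glo luminescence read following 30 min at room temperature.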
# [6] = qHTS assay to identify small molecule agonists of the hypoxia (HIF-1) signaling pathway - cell viability counter screen (AID 1224844; calls by dose curve; note: nearly all actives have a fitted effect of over 50% in size; note: potency is the fitted concentration of half-maximal effect)
# Summary of the method: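 In this counter screen, HRE-bla ME-180 cell viability after 17 hrs of compound exposure at 37C was read by CellTiter-Glo luminescence, multiplexed with the beta-lactamase reporter measurement.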
# [7] = qHTS assay to identify small molecule agonists of H2AX (AID 1224845; active = well fitted activation curve with a large enough effect in the signal ratio in the repeat runs, not every such curve was filed as active; the % refers to the signal ratio)
# Summary of the method: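 Wild-type CHO-K1 cells, plated overnight, exposed 3hr at 37C to 15 concentrations (0.76% DMSO final). Lysed, then HTRF anti-pH2AX (S139) cryptate and anti-H2AX-d2 antibodies, 24 hr room temperature; 665/620 nm emission read.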
# [8] = qHTS assay to identify small molecule agonists of the hypoxia (HIF-1) signaling pathway (AID 1224846; active = well fitted activation curve with a large enough effect in the signal ratio in the repeat runs, not every such curve was filed as active; the % refers to the signal ratio)
# Summary of the method: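 ME-180 HRE-bla reporter cells; compounds in DMSO, 17 h at 37C; read-out beta-lactamase via CCF4-AM FRET.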
# [9] = qHTS assay to identify small molecule agonists of the estrogen related receptor (ERR) signaling pathway from Tox21 library (AID 1224849; calls by dose curve; note: nearly all actives have a fitted effect of over 15% in size); settings: ERR reporter cell line, ONE-Glo luciferase, 18 h; at 92.4 µM (top of the series) unless noted
# Summary of the method: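 Luciferase activity in ERR pathway reporter cells served as the agonist readout; exposure lasted 18 h at 37 C, with ONE-Glo detection after 30 min at room temperature.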
# [10] = qHTS RealTime-Glo MT Cell Viability Assay in HepG2 cells - 24 hour (AID 1224867); note: nearly all actives have a fitted effect of over 50% in size; note: potency is the fitted concentration of half-maximal effect
# Summary of the method: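 HepG2 cells were seeded at 600 cells/well together with NanoLuc luciferase and a cell-permeant prosubstrate, preincubated 5 h at 37 C/5% CO2, then pin-dosed with compounds in DMSO. Nonlytic luminescence from viable cells was read at each time point.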
# [11] = A CellTox Green Cytotoxicity Assay to monitor cytotoxicity in HEK293 cells - 0 hour (AID 1224869); note: nearly all actives have a fitted effect of over 50% in size
# Summary of the method: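 Real-time, in one plate: 600 HEK293 cells/well with dead-cell DNA dye, pinned compound after 5 h, 37 C incubation over 40 h; viable cells give no appreciable fluorescence.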
# [12] = qHTS RealTime-Glo MT Cell Viability Assay in HepG2 cells - 40 hour (AID 1224870); note: nearly all actives have a fitted effect of over 50% in size; note: potency is the fitted concentration of half-maximal effect
# Summary of the method: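 HepG2 cells (600/well) mixed with RealTime-Glo MT reagent, settled 5 h at 37 C/5% CO2 before compound addition. Nonlytic NanoLuc luminescence from viable-cell prosubstrate reduction read repeatedly during 40 h treatment at 37 C.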
# [13] = qHTS assay to identify small molecule antagonists of the estrogen related receptor (ERR) signaling pathway from Tox21 library - cell viability counter screen (AID 1224834); note: nearly all actives have a fitted effect of over 30% in size; note: potency is the fitted concentration of half-maximal effect
# Summary of the method: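 Counter screen run in ERR cells (2,000 cells/well): cells pre-incubated 6 h, then treated with compounds for 17.5 h at 37 C. Fluorescence was read 30 min after CellTiter-Fluor addition.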
# [14] = qHTS assay to identify small molecule antagonists of the constitutive androstane receptor (CAR) signaling pathway - cell viability counter screen (AID 1224837); note: nearly all actives have a fitted effect of over 45% in size
# Summary of the method: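 CITCO at 50 nM final was added alongside compounds (15 concentrations) to double-stable hCAR/CYP2B6-2.2kb HepG2 cells. Following 23 hr at 37 C, cell viability was quantified by CellTiter-Fluor fluorescence intensity.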
# [15] = qHTS assay to identify small molecule antagonists of the estrogen related receptor signaling pathway with the pleiotropic PPARgamma coactivator (PGC) from Tox21 10K library (AID 1224841; call rule not given here; note: potency is the fitted concentration of half-maximal effect)
# Summary of the method: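 One-Glo luminescence, measured after half an hour at room temperature, quantified reporter output of PGC/ERR cells. These had been plated at 2,000 per well, incubated 6 h, dosed with compounds in DMSO, then kept 18 h at 37 C.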
# [16] = qHTS assay to identify small molecule antagonists of the estrogen related receptor (ERR) signaling pathway from Tox21 library (AID 1224848); note: nearly all actives have a fitted effect of over 50% in size; note: potency is the fitted concentration of half-maximal effect
# Summary of the method: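 Quantitative high-throughput format: ERR reporter cells (2,000/well) pre-incubated 6 h, treated 18 h at 37 C with compounds in DMSO alongside positive and negative controls, then read by ONE-Glo luminescence.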
# [17] = biological target: Nuclear receptor subfamily 1 group I member 3 (Homo sapiens) (UniProt Q14994); experiment: qHTS assay to identify small molecule antagonists of the constitutive androstane receptor (CAR) signaling pathway (AID 1224838); note: nearly all actives have a fitted effect of over 40% in size
# Summary of the method: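 Inhibition of CITCO-driven (50 nM final) CYP2B6 reporter expression is measured in HepG2 cells stably carrying hCAR. Fifteen compound concentrations are applied for 24 h at 37 C, followed by luciferase luminescence.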
# [18] = biological target: Thyrotropin receptor (Homo sapiens) (UniProt P16473); experiment: qHTS assay to identify small molecule agonists of the thyroid stimulating hormone receptor (TSHR) signaling pathway (AID 1224843; calls by dose curve; note: nearly all actives have a fitted effect of over 45% in size)
# Summary of the method: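 Agonist-mode screen: TSHR HEK293 cells received test chemicals for half an hour at room temperature, then HTRF cAMP detection reagents for one hour prior to fluorescence measurement. Each chemical ran as a 15-concentration series, triplicated.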
# [19] = qHTS assay to identify small molecule agonists of H2AX - cell viability counter screen (AID 1224847; calls by dose curve; note: nearly all actives have a fitted effect of over 30% in size; note: potency is the fitted concentration of half-maximal effect)
# Summary of the method: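 We seed wild-type CHO-K1 cells overnight, treat them for 3 hr at 37C with compounds in 15-concentration series, and quantify remaining viability by CellTiter-Glo luminescence.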
# [20] = qHTS RealTime-Glo MT Cell Viability Assay in HEK293 cells - 32 hour (AID 1224868); note: nearly all actives have a fitted effect of over 50% in size; note: potency is the fitted concentration of half-maximal effect
# Summary of the method: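 HEK293 cells were seeded at 600 cells/well together with NanoLuc luciferase and cell-permeant prosubstrate, preincubated 5 h at 37 C/5% CO2, then given compound in DMSO by pintool. Luminescence from viable-cell prosubstrate reduction was read repeatedly over 40 h.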
# Chain of Thyrotropin receptor (Homo sapiens) (P16473 whole entry, looked up): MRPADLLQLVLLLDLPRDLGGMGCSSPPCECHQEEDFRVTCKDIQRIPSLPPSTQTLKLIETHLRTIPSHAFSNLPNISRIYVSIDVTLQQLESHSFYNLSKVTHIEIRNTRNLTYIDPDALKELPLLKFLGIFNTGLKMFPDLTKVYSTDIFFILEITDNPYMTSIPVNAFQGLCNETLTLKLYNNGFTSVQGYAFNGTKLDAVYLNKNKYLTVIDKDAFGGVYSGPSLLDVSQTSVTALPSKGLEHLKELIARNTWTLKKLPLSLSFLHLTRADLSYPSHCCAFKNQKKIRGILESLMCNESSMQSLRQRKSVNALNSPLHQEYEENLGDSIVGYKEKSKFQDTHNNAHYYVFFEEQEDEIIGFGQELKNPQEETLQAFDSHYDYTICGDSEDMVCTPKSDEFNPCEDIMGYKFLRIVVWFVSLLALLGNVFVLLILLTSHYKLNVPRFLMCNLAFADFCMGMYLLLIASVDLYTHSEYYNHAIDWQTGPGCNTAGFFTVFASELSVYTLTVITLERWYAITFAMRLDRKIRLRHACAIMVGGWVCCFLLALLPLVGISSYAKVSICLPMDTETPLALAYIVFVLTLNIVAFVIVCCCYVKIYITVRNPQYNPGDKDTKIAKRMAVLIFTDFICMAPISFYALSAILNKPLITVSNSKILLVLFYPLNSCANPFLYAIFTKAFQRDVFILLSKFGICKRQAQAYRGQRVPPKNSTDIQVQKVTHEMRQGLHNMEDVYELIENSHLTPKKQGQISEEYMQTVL
# Chain of Nuclear receptor subfamily 1 group I member 3 (Homo sapiens) (Q14994 whole entry, looked up): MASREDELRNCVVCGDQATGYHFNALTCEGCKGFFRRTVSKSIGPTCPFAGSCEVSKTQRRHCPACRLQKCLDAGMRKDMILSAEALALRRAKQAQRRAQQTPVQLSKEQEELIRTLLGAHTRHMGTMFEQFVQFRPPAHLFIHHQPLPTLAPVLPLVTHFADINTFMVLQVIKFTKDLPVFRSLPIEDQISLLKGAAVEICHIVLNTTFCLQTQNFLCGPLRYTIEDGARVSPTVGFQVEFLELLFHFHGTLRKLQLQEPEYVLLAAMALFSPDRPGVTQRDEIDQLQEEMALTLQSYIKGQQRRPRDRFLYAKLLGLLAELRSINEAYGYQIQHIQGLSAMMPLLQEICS
# Chain of Luciferin 4-monooxygenase (Photinus pyralis) (P08659 whole entry, looked up): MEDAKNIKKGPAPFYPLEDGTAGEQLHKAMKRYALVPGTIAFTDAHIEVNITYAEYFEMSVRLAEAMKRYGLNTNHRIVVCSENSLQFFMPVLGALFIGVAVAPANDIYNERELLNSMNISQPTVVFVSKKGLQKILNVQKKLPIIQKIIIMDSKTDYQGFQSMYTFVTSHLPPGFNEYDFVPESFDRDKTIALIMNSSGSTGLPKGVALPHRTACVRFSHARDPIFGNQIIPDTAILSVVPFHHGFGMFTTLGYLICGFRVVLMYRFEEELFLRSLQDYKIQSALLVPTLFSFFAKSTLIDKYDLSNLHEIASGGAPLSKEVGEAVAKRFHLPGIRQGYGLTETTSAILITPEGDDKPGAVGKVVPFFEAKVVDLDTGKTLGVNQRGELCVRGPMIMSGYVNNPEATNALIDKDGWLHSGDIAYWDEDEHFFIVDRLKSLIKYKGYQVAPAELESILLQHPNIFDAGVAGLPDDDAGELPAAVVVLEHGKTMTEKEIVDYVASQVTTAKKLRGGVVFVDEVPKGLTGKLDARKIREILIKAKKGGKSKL
Structure (SMILES),Potency [1],Potency [2],Potency [3],Potency [4],outcome [5],Potency [6],Potency [7],outcome [8],"activity change, positive = activation [9]",Potency [10],Potency [11],Potency [12],Potency [13],Potency [14],Potency [15],Potency [16],Potency [17],Potency [18],Potency [19],Potency [20]
CC1(C(=O)Nc2ccc(O)c(Cl)c2Cl)CCCCC1,inactive,inactive,inactive,inactive,inactive,inactive,inactive,inactive,-35.4%,inactive,inactive,inactive,,,,,,,,
CC(COc1ccc(Oc2ccccc2)cc1)Oc1ccccn1 (stereo not given),,inactive,54.4 µM (active),inactive,inactive,inactive,inactive,inactive,0.411%,inactive,inactive,inactive,inactive,inactive,inactive,inactive,,,,
COc1cccc(C(=O)NN(C(=O)c2cc(C)cc(C)c2)C(C)(C)C)c1C,inactive,,inactive,inactive,inactive,inactive,inactive,inactive,-24.8%,,inactive,inactive,,,inactive,,inactive,inactive,inactive,inactive
O=[N+]([O-])c1cccc2c([N+](=O)[O-])cccc12,inactive,,,,inactive,inactive,inactive,inactive,-66%,inactive,inactive,inactive,61.4 µM (active),,34.6 µM (active),30.8 µM (active),inactive,inactive,,49.2 µM (active)
COC(=O)COc1ccc(Cl)cc1Cl,,inactive,,inactive,inactive,inactive,inactive,inactive,8.64%,inactive,,inactive,inactive,inactive,inactive,,,,,inactive
N#CC(CCc1ccc(Cl)cc1)(Cn1cncn1)c1ccccc1 (stereo not given),inactive,,21.7 µM (active),34.4 µM (active),inactive,30.9 µM (active),inactive,,-69.7%,38.9 µM (active),inactive,49 µM (active),30.6 µM (active),,34.4 µM (active),,inactive,,50.5 µM (active),17.4 µM (active)
Fc1ccc(C2(Cn3cncn3)OC2c2ccccc2Cl)cc1 (stereo not given),inactive,,inactive,,inactive,inactive,inactive,inactive,-40.8%,inactive,inactive,inactive,,,38.6 µM (active),,inactive,inactive,inactive,43.6 µM (active)
Nc1c(Br)cc([N+](=O)[O-])cc1[N+](=O)[O-],inactive,inactive,,inactive,inactive,inactive,inactive,inactive,-26.5%,inactive,inactive,inactive,,inactive,inactive,,inactive,inactive,,inactive
CCN(CC)C(=O)[C@@H]1C=C2c3cccc4[nH]cc(c34)C[C@H]2N(C)C1,inactive,,inactive,,inactive,inactive,,inactive,-24.6% [at 240 µM],inactive,,inactive,80 µM (active),,,,,,inactive,
CNC(=O)Oc1cccc(C(C)C)c1,,inactive,,inactive,,inactive,inactive,inactive,,inactive,inactive,,inactive,inactive,,,inactive,inactive,,inactive
ClCCCN1CCN(c2cccc(Cl)c2)CC1,inactive,,,inactive,inactive,inactive,inactive,inactive,-4.21% [at 42.5 µM],inactive,inactive,,inactive,inactive,inactive,,inactive,inactive,inactive,inactive
CC(C)CC(N(C)C)C1(c2ccc(Cl)cc2)CCC1 (stereo not given),inactive,inactive,,,inactive,inactive,inactive,inactive,1.9% [at 42.5 µM],inactive,inactive,inactive,inactive,,inactive,inactive,,,,inactive
O=C(CCCN1CCC(n2c(=O)[nH]c3ccccc32)CC1)c1ccc(F)cc1,inactive,inactive,inactive,inactive,,inactive,inactive,inactive,,inactive,,inactive,,inactive,,,inactive,inactive,inactive,
c1cc[c]([Hg][c]2ccccc2)cc1,17.8 µM (active),inactive,,,,49 µM (active),,,,inactive,inactive,,,,,,,inactive,inactive,30.9 µM (active)
CCOP(=S)(OCC)Oc1nc(Cl)n(C(C)C)n1,,inactive,,inactive,,inactive,inactive,inactive,,inactive,inactive,inactive,inactive,,,,,inactive,inactive,inactive
CN/C(=N\[N+](=O)[O-])NCC1CCOC1 (stereo not given),,inactive,inactive,inactive,,inactive,inactive,inactive,,inactive,inactive,inactive,inactive,inactive,,,,inactive,inactive,inactive
